Reference: the supplement of paper PMC13380429

system: Vero E6 infected with SARS-CoV-2; assay: morphology score (similarity to uninfected cells); higher = more like uninfected cells; conditions: 24 h

SMILES | morphology score
CN(C)C(=O)c1cc2cnc(Nc3ccc(N4CCNCC4)cn3)nc2n1C1CCCC1 [ribociclib] (10 µM) | 0.244
CC(C)(C)C#Cc1cc(N(C(=O)[C@H]2CC[C@H](C)CC2)[C@H]2CC[C@@H](O)CC2)c(C(=O)O)s1 (10 µM) | -0.117
COc1ccc(Oc2c(Cl)cnn(C3c4ccccc4-c4ccccc43)c2=O)cc1 (10 µM) | 0.0752
O=C(NCCN1CCOCC1)c1ccc(Cl)cc1 [moclobemide] (10 µM) | 0.182
Cn1c(=O)c2c(ncn2CC(=O)Nc2ccc(-c3ccccc3)nn2)n(C)c1=O (10 µM) | 0.382
O=C1c2ccccc2C(Cc2ccnc(F)c2)(Cc2ccnc(F)c2)c2ccccc21 (10 µM) | -0.17
CC(=O)OC[C@H]1O[C@@H](n2ccc(=O)[nH]c2=O)[C@H](OC(C)=O)[C@@H]1OC(C)=O [uridine-triacetate] (10 µM) | -0.0249
NCC(O)(CS(=O)(=O)O)c1ccc(Cl)cc1 (stereo not given) [2-hydroxysaclofen] (10 µM) | 0.266
CCCNC(C)(C)COC(=O)c1ccccc1 [meprylcaine] (10 µM) | 0.0721
Cc1cc2c(cc1CC(=O)c1sccc1S(=O)(=O)Nc1onc(C)c1Cl)OCO2 [sitaxentan] (10 µM) | 0.015
FC(F)(F)c1cc(NC(=S)Nc2ccc(Br)cc2-c2nnn[nH]2)cc(C(F)(F)F)c1 (10 µM) | 0.0928
Cc1cccc(C)c1-n1c(=O)c2cnc(Nc3ccc(N4CCN(C)CC4)cc3)nc2n2c3ccccc3nc12 (0.833333 µM) | -0.0551
Cc1cc(Cn2cnc3c2C[C@@H](C(=O)O)N(C(=O)C(c2ccccc2)c2ccccc2)C3)ccc1N(C)C (10 µM) | 0.0919
C1CCC(/N=C(\NC23CC4CC(CC(C4)C2)C3)N2CCOCC2)CC1 (10 µM) | -0.0395
Clc1ccc([C@]23CNC[C@H]2C3)cc1Cl [amitifadine] (10 µM) | 0.0575
CCCC[C@@]1(C2CCCC2)Cc2cc(OCCCC(=O)O)c(Cl)c(Cl)c2C1=O (10 µM) | -0.08
O=C(NCc1ccncc1)C12CC3CC(C1)CC(c1ccc(Cl)cc1)(C3)C2 (10 µM) | 0.00848
CN1C(=O)N[C@H](Cc2c[nH]c3c(Cl)cccc23)C1=O [necrostatin-2] (10 µM) | 0.131
CC1Oc2cc(cnc2N)-c2c(nn(C)c2C#N)CN(C)C(=O)c2ccc(F)cc21 (stereo not given) (10 µM) | 0.32
Cc1ccc(-c2ncn(-c3ccc(Nc4nccc(-c5cccc(N6CCOCC6)c5)n4)cc3)n2)cn1 (10 µM) | -0.292

SMILES | morphology score
CCOc1cc(N2CCC(O)CC2)ccc1Nc1ncc2c(n1)N(C)c1ccccc1C(=O)N2C (0.833333 µM) | -0.0631
O=C(O)[C@@H](S)[C@@H](S)C(=O)O [dimercaptosuccinic-acid] (10 µM) | 0.102
CCO[C@H]1O[C@@H]2O[C@@]3(C)CC[C@H]4[C@H](C)CC[C@@H]([C@H]1C)[C@@]24OO3 [artemotil] (10 µM) | -0.085
COc1cc2nccc(Oc3ccc(NC(=O)C4(C(=O)Nc5ccc(F)cc5)CC4)cc3)c2cc1OC [cabozantinib] (0.833333 µM) | 0.329
O=C(Nc1ccccc1)[C@]12C[C@H]1/C(=N\O)c1ccccc1O2 (10 µM) | 0.246
N=C(N)NC(=N)Nc1ccccc1 [1-phenylbiguanide] (10 µM) | 0.219
Clc1ccc(C(Cn2ccnc2)OCc2csc3c(Cl)cccc23)c(Cl)c1 (stereo not given) [sertaconazole] (10 µM) | 0.201
Cn1cc(C[C@@H](N)C(=O)O)c2ccccc21 [indoximod] (10 µM) | 0.183
Oc1cc2c(cc1O)[C@@H]1c3ccc(O)c(O)c3OC[C@]1(O)C2 [hematoxylin] (10 µM) | -0.0601
O=c1oc2ccccc2c(O)c1Cc1c(O)c2ccccc2oc1=O [dicoumarol] (10 µM) | 0.0403
O=C1C[C@@H]2OCC=C3CN4CC[C@]56c7ccccc7N1[C@H]5[C@H]2[C@H]3C[C@H]46 [strychnine] (10 µM) | 0.314
c1coc(-c2nnc3sc(C4CCCCC4)nn23)c1 [cardionogen-1] (10 µM) | 0.254
Cc1nnsc1C(=O)Nc1ccc(-n2nc(C(F)(F)F)cc2C(F)(F)F)cc1 (10 µM) | -0.0783
CN1CCN(c2cccc(Nc3nc4c(-c5ccc(S(C)(=O)=O)cc5)cccn4n3)c2)CC1 (0.833333 µM) | 0.157
NCCCC[C@H](NC(=O)[C@@H]1CCCN1C(=O)[C@@H]1CSSC[C@H](N)C(=O)N[C@@H](Cc2ccc(O)cc2)C(=O)N[C@@H](Cc2ccccc2)C(=O)N[C@@H](CCC(N)=O)C(=O)N[C@@H](CC(N)=O)C(=O)N1)C(=O)NCC(N)=O [lypressin] (10 µM) | 0.164
COc1cc(NC(=O)c2ccccn2)ccc1Cl (10 µM) | 0.133
C#Cc1cccc(Nc2ncnc3cc(OCCOC)c(OCCOC)cc23)c1 [erlotinib] (10 µM) | -0.159
CC(=O)OCC1=C(C(=O)O)N2C(=O)[C@@H](N)[C@H]2SC1 [7-aminocephalosporanic-acid] (10 µM) | -0.0363
COC(=O)CCC(=O)CN [methyl-aminolevulinate] (10 µM) | 0.118
CN(C(=O)CN1C(=O)COc2cc(Cl)c(Cl)cc21)[C@@H](CN1CCCC1)c1ccc(-c2cccc(C(N)=O)c2)cc1 (0.833333 µM) | 0.0807
